Where “and” joins values, the source holds several entries; their conditions need not be identical. Equal values may be shown once. Compounds without any hit were thinned out: in the full panel of roughly 83,000, 20% have a hit.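 Results are percent growth after 48 hours of single-concentration exposure. 100 means growth as in untreated cells, lower positive values show inhibition; negative values down to -100 show cell death.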 Values without a mark were called inactive. Calls of active or inactive are those of the source. Rule for the calls: active = growth percent below 10; inactive = the rest.

This test has as its system MDA-MB-468 breast. Put plainly: NCI-60 one-dose screen, 48 h (100 = growth as untreated, 0 = no growth, -100 = all killed). As to conditions: 10 µM unless noted.
As for `CC1(C)N=C(N)N=C(N)N1c1cccc(OCCOc2cccc([N+](=O)[O-])c2)c1`, the growth was 25.1%.
Take `N#Cc1ccc(OC(=O)Nc2ccc(Cl)c(Cl)c2)cc1`: the growth is 42.9%.
For `CCCCCCCC(=O)SCC/C=C/[C@@H]1CC(=O)NCc2cc(ccn2)C2=N[C@@](C)(CS2)C(=O)N[C@@H](C(C)C)C(=O)O1`, the growth was 12.2%.
With `CCN(CC)CCCN1C(=O)c2c(c(C)c3c(oc4ccc(O)cc43)c2C)C1=O` the figure was 75.7%; with `Cc1cn(C(C=O)OC(C=O)CO)c(=O)[nH]c1=O` (centres undefined), 113%; with `N#C/C(C(=O)c1ccccc1)=C1/C(=O)Nc2ccc(Br)cc21`, 102%.
As to `N#Cc1cccc(-c2nc3ccccn3c2NCCN2CCOCC2)c1`, the growth is 111%.
As to `O=C(Nc1cccc(C2=NCCN2)c1)c1ccc(-c2ccc(C(=O)Nc3cccc(C4=NCCN4)c3)cc2)cc1`, the growth is 62%.
With `O=C(/C(=C\c1ccc([N+](=O)[O-])cc1)S(=O)Cc1ccc(Cl)cc1)c1ccc(Cl)cc1` (centres undefined) the figure was 74%; with `O=S1(=O)NCCCN1CCNc1nccc(-c2c(-c3cccc(O)c3)nc3sccn23)n1`, 78.8%; with `COc1cc(C2NC(c3ccc(Cl)cc3)C(C)C(=NC(=O)c3cnccn3)C2C)cc(OC)c1OC` (centres undefined), 91.6%.
With `Cc1c(Cl)cccc1NC(=O)c1sc2nc3c(cc2c1N)CCCCCC3` the figure was 26.5%.
For the compound `CCC[CH2][Sn]1([CH2]CCC)[O]C2C(CO)OC(n3ccc(N)nc3=O)C2[O]1` (centres undefined), the growth is -82.9% (active).
With `Cn1c(N)c(N=Nc2ccc(S(=O)(=O)Nc3nccs3)cc2)c(=O)n(C)c1=O` the figure was 116%; with `O=C1c2ccccc2OC=C(c2ccccc2)N1CCCCNc1ccc(S(=O)(=O)Nc2ncccn2)cc1`, 103%; with `CC1CCCCN1CCCNC(=O)c1ccc2c(c1)sc1nc(-c3ccc(F)cc3)cn12` (centres undefined), 96.3%.
The value for `CN1CCc2nc3sc(C(N)=O)c(N)c3c(-c3cccs3)c2C1` was 14.2%; that for `COc1ccc2c(c1)C(C)Cc1c(Cl)nc(C)nc1N2C` (centres undefined) was 25.8%; that for `N#Cc1cccc(/C(N)=N/C(N)=N/c2nc3ccccc3s2)c1` was 18.7%.
Consider `C=C1C(=O)O[C@H]2[C@H]1CC/C(CNC(=O)c1cc3ccccc3[nH]1)=C\CC[C@@]1(C)O[C@@H]21`, for which the growth was -61.7% (active).
On to `COc1ccc(/C=C2\Oc3cc(OCCCN4CCCCC4)ccc3C2=O)cc1OC`, for which the growth was 76.4%.
With `O=c1c(-c2nc3ccccc3[nH]2)cc2ccccc2n1Cc1cn(Cc2ccc(F)cc2)nn1` the figure was 4.78% (active).
Take `CO[C@H]1/C=C/O[C@@]2(C)Oc3c(C)c(O)c4c(c3C2=O)C(=O)C(/C=N/N(c2ccccc2)c2ccccc2)=C(NC(=O)/C(C)=C\C=C\[C@H](C)[C@H](O)[C@@H](C)[C@@H](O)[C@@H](C)[C@H](OC(C)=O)[C@@H]1C)C4=O`: the growth was -2.58% (active).
The value for `N#Cc1nc(C#N)c(Sc2ccccc2)c(Sc2ccccc2)c1Sc1ccccc1` was -73.9% (active); that for `Cc1ccc(-c2nc(SCC(=O)c3ccccc3)nc(Nc3ccc(S(N)(=O)=O)cc3)c2C#N)cc1` was 113%.
The value for `O=C1CCc2ccccc2N1` was 98.8%; that for `CCN1CC(=O)N(/N=C2\C(=O)Nc3ccccc32)C1=S` was 73.1%; that for `COc1ccc2[nH]cc(-c3nc(-c4c[nH]c5ncccc45)cs3)c2c1` was 39.1%.
The value for `Nc1nc(Cl)nc2c1ncn2C1OC(CO)C(O)C1O` (centres undefined) was 124% and 94.5%; that for `CC(C)(C)c1ccc(/C=C/C(=O)Nc2ccc(O)cc2)cc1` was 92.2%.
Take `COc1ccc(NC(=O)c2sc3c(=O)[nH]c(C(F)(F)F)nc3c2C)cc1`: the growth is 131%.
As to `O=c1oc2ccccc2cc1-c1nn(-c2ccccc2)cc1/C=N/Nc1nc(-c2ccccc2)c(N=Nc2ccccc2)s1`, the growth was 48.5%.
In the case of `Cc1nc2ccccc2c(/C=C/c2ccc(Cl)cc2)c1C(=O)/C=C/c1cccs1`, the growth was 79.7%.
The value for `COc1ccc(C2c3ccc4ccccc4c3Oc3ncnc(N)c32)cc1` (centres undefined) was 86.6%; that for `COc1ccc(/C=C2\SC(=S)N(CCCN3CCOCC3)C2=O)c(OC)c1` was 87.4%; that for `COc1ccc(-c2cn3ccnc3c(-c3ccc4ncn(C5CCCCC5)c4c3)n2)cc1` was 2.59% (active).
The value for `Cc1ccc(-c2ccc(Nc3ccccc3)nn2)cc1S(N)(=O)=O` was 64%; that for `COc1ccc(OC)c2c1CCC1(C2)NC(=O)NC1=O` (centres undefined) was 106%.
The value for `CC/C(=C(\c1ccc(O)cc1)c1ccc(OCCN(C)CCN(C)C(=O)CCC(=O)c2c(C)[nH]c(/C=C3\N=C(c4ccc[nH]4)C=C3OC)c2C)cc1)c1ccccc1` was 65.9%.

These data come from PubChem BioAssay (NCI).
